According to the supplement of paper PMC7057948, “A genome-wide approach for identification and characterisation of metabolite-inducible systems” (Nature Communications, 2020):

Assays:
Conditions in all cases: inducer concentration 5 mM; 6 h; Cupriavidus necator H16; minimal medium + 0.4% gluconate
[1] = tested on: AcoR/P_H16_RS19445 acetoin biosensor (pEH052); experiment: relative induction of RFP reporter vs primary effector (background-corrected); higher = stronger activation of the biosensor
Protocol: (§1)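 C. necator H16 strains, each carrying one of 21 transcription factor/inducible promoter–mRFP biosensor plasmids, were grown in minimal medium in 96-well plates (robotic platform). Each was exposed to 46 structurally or metabolically related compounds at 5 mM at 30 °C. OD-normalised RFP fluorescence was read 6 h later and expressed as relative induction (%) = 100 × (FL compound − FL uninduced)/(FL primary inducer − FL uninduced); mean of n=4.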

[2] = tested on: AraC/P_araBAD L-arabinose biosensor (pEH176); experiment: as above
Protocol: as §1

[3] = tested on: BenM/P_H16_RS09790 benzoate biosensor (pEH148); experiment: as above
Protocol: as §1

[4] = tested on: FdsR/P_H16_RS03165 formate biosensor (pEH134); experiment: as above
Protocol: as §1

[5] = tested on: GabR/P_H16_RS23655 GABA biosensor (pEH256); experiment: as above
Protocol: as §1

[6] = tested on: HpdR/P_H16_RS18295 3-hydroxypropanoate biosensor (pEH010); experiment: as above
Protocol: as §1

[7] = tested on: KynR/P_H16_RS14030 L-kynurenine biosensor (pEH136); experiment: as above
Protocol: as §1

[8] = tested on: NahR/P_H16_RS08125 salicylate biosensor (pEH042); experiment: as above
Protocol: as §1

[9] = tested on: OapR/P_H16_RS01330 beta-alanine biosensor (pEH147); experiment: as above
Protocol: as §1

[10] = tested on: PcaQ/P_H16_RS30145 3,4-dihydroxybenzoate biosensor (pEH161); experiment: as above
Protocol: as §1

[11] = tested on: PhgR/P_H16_RS05530 phenylglyoxylate biosensor (pEH155); experiment: as above
Protocol: as §1

[12] = tested on: PhhR/P_H16_RS18365 L-phenylalanine biosensor (pEH137); experiment: as above
Protocol: as §1

[13] = tested on: SauR/P_H16_RS13695 sulfonatoacetate biosensor (pEH157); experiment: as above
Protocol: as §1

[14] = tested on: TtdR/P_H16_RS10665 tartrate biosensor (pEH083); experiment: as above
Protocol: as §1

[15] = tested on: XdhR/P_H16_RS05055 xanthine biosensor (pEH154); experiment: as above
Protocol: as §1

[16] = tested on: heterologous inducible system pEH002 (rhamnose/acrylate/cumate/itaconate set); experiment: as above
Protocol: as §1

[17] = tested on: heterologous inducible system pEH020 (rhamnose/acrylate/cumate/itaconate set); experiment: as above
Protocol: as §1

[18] = tested on: heterologous inducible system pEH040 (rhamnose/acrylate/cumate/itaconate set); experiment: as above
Protocol: as §1

[19] = tested on: heterologous inducible system pEH086 (rhamnose/acrylate/cumate/itaconate set); experiment: as above
Protocol: as §1

[20] = tested on: AcoR/P_H16_RS19445 acetoin biosensor (pEH052); experiment: relative induction of RFP reporter vs primary effector; higher = stronger activation
Protocol: (§2)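 Orthogonality screen of 21 primary inducers against 21 transcription factor/inducible promoter–mRFP biosensors in C. necator H16 in minimal medium, robotic 96-well format, 5 mM inducer, 30 °C. OD-normalised RFP fluorescence was read 6 h later and expressed as relative induction (%) = 100 × (FL compound − FL uninduced)/(FL primary inducer − FL uninduced); mean of n=4. Cognate pairs (100% by definition) omitted.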

[21] = tested on: AraC/P_araBAD L-arabinose biosensor (pEH176); experiment: as above
Protocol: as §2

[22] = tested on: BadR/P_H16_RS27200 cyclohexanecarboxylate biosensor (pEH159); experiment: as above
Protocol: as §2

[23] = tested on: BenM/P_H16_RS09790 benzoate biosensor (pEH148); experiment: as above
Protocol: as §2

[24] = tested on: FdsR/P_H16_RS03165 formate biosensor (pEH134); experiment: as above
Protocol: as §2

[25] = tested on: GabR/P_H16_RS23655 GABA biosensor (pEH256); experiment: as above
Protocol: as §2

[26] = tested on: HpdA/P_H16_RS24175 L-tyrosine biosensor (pEH158); experiment: as above
Protocol: as §2

[27] = tested on: OapR/P_H16_RS01330 beta-alanine biosensor (pEH147); experiment: as above
Protocol: as §2

[28] = tested on: PcaQ/P_H16_RS30145 3,4-dihydroxybenzoate biosensor (pEH161); experiment: as above
Protocol: as §2

[29] = tested on: PhgR/P_H16_RS05530 phenylglyoxylate biosensor (pEH155); experiment: as above
Protocol: as §2

[30] = tested on: SauR/P_H16_RS13695 sulfonatoacetate biosensor (pEH157); experiment: as above
Protocol: as §2

[31] = tested on: TtdR/P_H16_RS10665 tartrate biosensor (pEH083); experiment: as above
Protocol: as §2

[32] = tested on: XdhR/P_H16_RS05055 xanthine biosensor (pEH154); experiment: as above
Protocol: as §2

[33] = tested on: heterologous L-rhamnose-inducible system; experiment: as above
Protocol: as §2

[34] = tested on: heterologous acrylate-inducible system; experiment: as above
Protocol: as §2

[35] = tested on: heterologous cumate-inducible system; experiment: as above
Protocol: as §2

[36] = tested on: heterologous itaconate-inducible system; experiment: as above
Protocol: as §2

[37] = tested on: NahR/P_H16_RS08125 salicylate biosensor (pEH042); experiment: as above
Protocol: as §2
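Throughout, for relative induction of RFP reporter vs primary effector (background-corrected): RFP excited at 585 nm with emission read at 620 nm, culture medium blanks subtracted from fluorescence and absorbance prior to normalisation.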

CC(N)CC(=O)O (centres undefined) [3-aminobutanoate]
relative induction of RFP reporter [1]: 0.0935% | relative induction of RFP reporter [2]: -0.0347% | relative induction of RFP reporter [3]: 0.00428% | relative induction of RFP reporter [4]: -2.98% | relative induction of RFP reporter [5]: -1.28% | relative induction of RFP reporter [6]: -0.191% | relative induction of RFP reporter [7]: -0.097% | relative induction of RFP reporter [8]: 0.00216% | relative induction of RFP reporter [9]: 57.8% | relative induction of RFP reporter [10]: 0.0297% | relative induction of RFP reporter [11]: 0.0503% | relative induction of RFP reporter [12]: -0.0355% | relative induction of RFP reporter [13]: -0.0365% | relative induction of RFP reporter [14]: 0.625% | relative induction of RFP reporter [15]: 0.412% | relative induction of RFP reporter [16]: 0.0041% | relative induction of RFP reporter [17]: -0.315% | relative induction of RFP reporter [18]: 0.21% | relative induction of RFP reporter [19]: 0.139%

O=C(O)c1ccccc1O [salicylate]
relative induction of RFP reporter [20]: -1.02% | relative induction of RFP reporter [21]: -0.0255% | relative induction of RFP reporter [22]: -0.169% | relative induction of RFP reporter [23]: 1.72% | relative induction of RFP reporter [24]: -11.3% | relative induction of RFP reporter [25]: 1.28% | relative induction of RFP reporter [26]: -0.0712% | relative induction of RFP reporter [27]: -0.51% | relative induction of RFP reporter [28]: -0.391% | relative induction of RFP reporter [29]: -0.369% | relative induction of RFP reporter [30]: 0.0177% | relative induction of RFP reporter [31]: -0.317% | relative induction of RFP reporter [32]: -0.278% | relative induction of RFP reporter [33]: 0.019% | relative induction of RFP reporter [34]: -1.06% | relative induction of RFP reporter [35]: 0.792% | relative induction of RFP reporter [36]: -0.0867%

O=c1[nH]c(=O)c2nc[nH]c2[nH]1 [xanthine]
relative induction of RFP reporter [20]: -1.36% | relative induction of RFP reporter [21]: 0.0252% | relative induction of RFP reporter [22]: -0.537% | relative induction of RFP reporter [23]: -0.0092% | relative induction of RFP reporter [24]: -4.71% | relative induction of RFP reporter [25]: -1.02% | relative induction of RFP reporter [26]: -0.0594% | relative induction of RFP reporter [37]: 0.0144% | relative induction of RFP reporter [27]: 1.27% | relative induction of RFP reporter [28]: -0.198% | relative induction of RFP reporter [29]: -0.06% | relative induction of RFP reporter [30]: 0.0306% | relative induction of RFP reporter [31]: 0.737% | relative induction of RFP reporter [33]: 0.0204% | relative induction of RFP reporter [34]: -1.68% | relative induction of RFP reporter [35]: -0.479% | relative induction of RFP reporter [36]: 0.00052%

O=C(O)C1CCCCC1 [cyclohexane-1-carboxylate]
relative induction of RFP reporter [20]: 2.02% | relative induction of RFP reporter [21]: -0.0317% | relative induction of RFP reporter [24]: -8.69% | relative induction of RFP reporter [25]: -0.578% | relative induction of RFP reporter [26]: -0.0345% | relative induction of RFP reporter [37]: -0.0105% | relative induction of RFP reporter [27]: -0.348% | relative induction of RFP reporter [28]: -0.211% | relative induction of RFP reporter [29]: -0.472% | relative induction of RFP reporter [30]: 0.0396% | relative induction of RFP reporter [31]: 2.19% | relative induction of RFP reporter [32]: 0.127% | relative induction of RFP reporter [33]: -0.00651% | relative induction of RFP reporter [34]: -0.97% | relative induction of RFP reporter [35]: 2.49% | relative induction of RFP reporter [36]: 0.233%

O=C(O)C(O)c1ccccc1 (centres undefined) [mandelic acid]
relative induction of RFP reporter [1]: 4.07% | relative induction of RFP reporter [2]: 0.0229% | relative induction of RFP reporter [3]: 0.175% | relative induction of RFP reporter [4]: 1.81% | relative induction of RFP reporter [5]: 1.32% | relative induction of RFP reporter [6]: 0.0419% | relative induction of RFP reporter [7]: -0.345% | relative induction of RFP reporter [8]: -0.000243% | relative induction of RFP reporter [9]: 0.364% | relative induction of RFP reporter [10]: 0.0192% | relative induction of RFP reporter [11]: -0.332% | relative induction of RFP reporter [12]: -0.406% | relative induction of RFP reporter [13]: 0.0426% | relative induction of RFP reporter [14]: -0.395% | relative induction of RFP reporter [15]: -0.0998% | relative induction of RFP reporter [16]: 0.0137% | relative induction of RFP reporter [17]: 0.769% | relative induction of RFP reporter [18]: 1.17% | relative induction of RFP reporter [19]: 0.563%

O=CC(=O)O
relative induction of RFP reporter [11]: -0.587%
